# Bioassay records as filed in PubChem.
# The full list was thinned out, with hits kept by preference.
# T cruzi growth-1: blocks T. cruzi growth in NIH3T3 culture. T. cruzi beta-gal in NIH3T3, GalScreen luminescence, 90 h. inhibition, % at 8.34 µM. 77,000 compounds, 5.9% hits. AID 624255;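 active = mean inhibition above about 93%, with at least 55% of replicates each passing it, limit read from the data, passing the limit was not always enough; inconclusive = only one of those two conditions holds; inactive = neither condition holds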
# C diff HTS: C. difficile growth inhibition | growth activity, negative = inhibition, % at 16 µg/mL (by protocol) | 86,000 compounds, 0.25% hits | Clostridium difficile clinical isolate growth, OD600, 24 h; active compounds read low;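 active = mean growth activity at or below -80% and every replicate also at or below -80%; inconclusive = mean at or below -80% but some replicate above -80%; inactive = mean growth activity above -80%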
# T cruzi growth-2: blocks T. cruzi growth in NIH3T3 host cells | shares compounds with T cruzi growth-1 | T. cruzi beta-gal in NIH3T3, GalScreen luminescence, 90 h | inhibition, % at 8.35 µM | 5,600 compounds, 72% hits;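 active = mean replicate inhibition above about 95% and at least 55% of replicates individually reaching it, limit read from the data; inconclusive = only one of the two criteria is met; inactive = neither criterion is met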
# T cruzi growth-3: Trypanosoma cruzi proliferation inhibition; shares compounds with T cruzi growth-1; inhibition, % at 2.09 µM; T. cruzi beta-gal in NIH3T3, GalScreen luminescence, 90 h; 5,600 compounds, 21% hits;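 active = mean inhibition above about 95%, with at least 55% of replicates also reaching it, limit read from the data; inconclusive = meets just one of the two conditions; inactive = meets neither condition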
# 3T3 cytotox: cytotoxicity in mouse NIH/3T3 fibroblasts; 5,600 compounds, 14% hits; NIH/3T3 viability, CellTiter-Glo ATP luminescence, 90 h; AID 651742; shares compounds with T cruzi growth-1; cytotoxicity (signal decrease), % at 8.35 µM;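 active = mean signal decrease across replicates above about 35% based on untreated-well scatter, with enough replicates individually passing, limit read from the data; inconclusive = no rule stated though some were filed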
# 3T3 cytotox 2: NIH/3T3 (mouse) viability loss; shares compounds with T cruzi growth-1; NIH/3T3 viability, CellTiter-Glo ATP luminescence, 90 h; inhibition, % at 24.9 µM; 5,600 compounds, 56% hits; AID 651744;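 active = mean loss of cell viability signal at or above a set limit, and enough replicates individually reaching it; inconclusive = meets only the mean limit or only the replicate share; inactive = meets neither condition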
# A number is an active result; – = inactive; ? = inconclusive; · = no result given.
SMILES,T cruzi growth-1,C diff HTS,T cruzi growth-2,T cruzi growth-3,3T3 cytotox,3T3 cytotox 2
CCCC#Cc1ccc([C@@H]2[C@@H](C#N)N(C(=O)C3CCCC3)[C@H]2CO)cc1,102,–,96,102,–,39
O=C(Nc1ccc2c(c1)[C@H]1C[C@@H](CC(=O)N3CCCCC3)O[C@H](CO)[C@H]1O2)NC1CCCC1,–,–,·,·,·,·
O=C(C[C@H]1CC[C@H]2[C@@H](COC[C@H](O)CN2S(=O)(=O)c2ccc(F)cc2)O1)N[C@H]1CCN(Cc2ccccc2)C1,100,–,–,–,–,–
CCS(=O)(=O)N1CCC2(CC1)CN(C(=O)c1ccc(F)cc1)[C@H](CO)c1[nH]c3cc(OC)ccc3c12,·,–,·,·,·,·
C[C@H]1CN([C@@H](C)CO)S(=O)(=O)c2ccc(C#Cc3cccc(F)c3)cc2O[C@H]1CN(C)S(=O)(=O)c1cn(C)cn1,96,–,97,–,–,29
COc1cccc(CN2CCC3(CC2)CN(S(C)(=O)=O)[C@H](CO)c2[nH]c4cc(OC)ccc4c23)c1,·,–,·,·,·,·
COc1ccc(S(=O)(=O)N2CC[C@H]3[C@H](CO)Nc4ccc(C#Cc5ccccc5OC)cc4[C@H]32)cc1,·,–,·,·,·,·
COc1ccc(S(=O)(=O)N2CC[C@@H]3[C@H](CO)Nc4ccc(-c5ccc(C#N)cc5)cc4[C@@H]32)cc1,109,–,101,103,42,49
COc1ccc(S(=O)(=O)Nc2ccc3c(c2)C(=O)N([C@H](C)CO)C[C@@H](C)[C@@H](CN(C)C(=O)c2ccncc2)OCCCC[C@@H](C)O3)cc1,–,–,·,·,·,·
CO[C@@H](CN(C)C(=O)Nc1ccc(F)cc1)[C@@H](C)CN(Cc1ccccc1Cl)[C@@H](C)CO,–,·,·,·,·,·
Cc1cc(C(=O)Nc2cccc3c2O[C@@H](CN(C)S(=O)(=O)c2ccc(Cl)cc2)[C@@H](C)CN([C@H](C)CO)C3=O)n(C)n1,–,–,·,·,·,·
Cc1ccc(S(=O)(=O)Nc2ccc3c(c2)C(=O)N([C@@H](C)CO)C[C@H](C)[C@H](CN(C)C(=O)Nc2ccc(C(F)(F)F)cc2)OCCCC[C@H](C)O3)cc1,·,–,·,·,·,·
O=C(C[C@H]1C[C@@H]2c3cc(NC(=O)c4ccc5c(c4)OCO5)ccc3O[C@@H]2[C@H](CO)O1)NCc1cccnc1,–,·,·,·,·,·
C[C@@H]1CCCCO[C@H](CN(C)C(=O)c2ccncc2)[C@H](C)CN([C@H](C)CO)C(=O)c2cc(NC(=O)c3ccccc3)ccc2O1,97,–,–,–,–,–
O=C(C[C@H]1CC[C@H](NS(=O)(=O)c2ccc(F)cc2)[C@H](CO)O1)NCc1ccncn1,–,–,·,·,·,·
O=C(C[C@H]1CC[C@H]2[C@@H](COC[C@H](O)CN2Cc2cc(F)cc(F)c2)O1)NC1CCC1,–,–,·,·,·,·
COc1ccc2c3c([nH]c2c1)[C@H](CO)N(Cc1cccc(Cl)c1)CC31CCN(C(C)=O)CC1,·,–,·,·,·,·
O=C(Nc1ccccc1F)N1CCCCN2[C@H](CO)[C@@H](c3ccc(C4=CCCCC4)cc3)[C@H]2C1,103,–,111,–,39,107
CO[C@@H]1CN(C)C(=O)c2ccc(NC(=O)c3cnccn3)cc2OC[C@H](C)N(C(C)=O)C[C@@H]1C,·,–,·,·,·,·
CN1C(=O)c2cc(NC(=O)c3cccc(F)c3)ccc2OC[C@@H]2O[C@H](CC(=O)NCC3CC3)CC[C@H]21,·,–,·,·,·,·
CN1C(=O)c2cc(NC(=O)c3ccc(F)c(F)c3)ccc2OC[C@@H]2O[C@@H](CC(=O)N[C@H]3CCN(Cc4ccccc4)C3)CC[C@@H]21,101,·,106,–,–,–
CCCC#Cc1ccc([C@@H]2[C@H](C#N)N(C(=O)C3CC3)[C@H]2CO)cc1,98,–,107,108,–,–
C[C@@H]1CN([C@@H](C)CO)S(=O)(=O)c2ccc(C#Cc3ccc(F)cc3)cc2O[C@@H]1CN(C)S(C)(=O)=O,?,–,–,–,35.5,74.2
C[C@@H]1CN([C@@H](C)CO)C(=O)c2cc(NC(=O)C3CCCCC3)ccc2O[C@@H](C)CCCCO[C@H]1CN(C)Cc1ccc(C(F)(F)F)cc1,?,–,–,116,–,–
COc1cccc(-c2ccc([C@@H]3[C@H](CO)N4CCCCN(Cc5cncnc5)C[C@@H]34)cc2)c1,–,–,·,·,·,·
